# Source: publication PMC4552634, “A New Set of Chemical Starting Points with Plasmodium falciparum Transmission-Blocking Potential for Antimalarial Drug Discovery” (PLoS ONE, 2015)
# Where two headings read alike, the source gives them in different places. Hit rate of the full screen: of about 13,000 compounds, about 3,200 (25%) showed an effect of 50% or more. The list shows a part of the results.
# System: P. falciparum stage V gametocytes
# Parameters: BacTiter-Glo ATP luminescence viability of purified stage V gametocytes in 384-well plates, per cent inhibition versus DMSO
# Conditions: 48 h, 5 µM, inhibitor
Structure (SMILES),% Inhibition,% Inhibition (% Inhibition)
Cc1c(CCC#N)c(NCc2ccccc2)n2c(nc3ccccc32)c1C#N [TCMDC-123759],74.35%,
COc1ccc2nccc([C@@H](O)CN3CCC(NC(=O)c4ccc(-c5ccc(C#N)cc5)cc4)CC3)c2c1 [TCMDC-141001],7.804%,
O=[N+]([O-])c1ccc(Oc2c(Cl)cc(S(=O)(=O)NC3CCC(CN4CCC(c5c[nH]c6ccccc56)CC4)CC3)cc2Cl)c(Cl)c1 (centres unmarked) [TCMDC-140165],62.46%,
O=S(=O)(Nc1ccc(CCN2CCC(N3CCCCC3)CC2)cc1)c1ccccc1C(F)(F)F [TCMDC-134080],79.99%,
CNS(=O)(=O)c1ccc(NC(=O)c2cc(-c3cccnc3)nc3ccc(Br)cc23)cc1 [TCMDC-125216],-3.498%,
CN1CCN(CC(=O)Nc2cccc(-c3ccc(-c4nc5cc(C(F)(F)F)ccc5[nH]4)s3)c2)CC1 [TCMDC-136977],-5.014%,
CCCC1(C)CSc2ccccc2C(c2ccccc2)N1 (stereo not drawn) [TCMDC-137314],11.78%,
Fc1ccc(Nc2ccnc3cc(-c4ccc(CN5CCOCC5)o4)ccc23)c(Cl)c1 [TCMDC-138450],-9.806%,
O=C(C=Cc1ccc(-c2ccccc2)cc1)NC1CCC(CN2CCC(c3c[nH]c4ccccc34)CC2)CC1 (centres unmarked) [TCMDC-139935],,108%
COc1ccccc1NC(=O)Nc1cccc(-c2ccc(-c3nc4ccc(C(F)(F)F)cc4[nH]3)cc2)c1 [TCMDC-133203],-14.42%,
COc1ccc(OC(C)CNC(=O)c2cc([N+](=O)[O-])ccc2-c2ccc(OC)cc2)cc1 (centres unmarked) [TCMDC-132303],16.94%,
O=C(C=Cc1ccc(-c2ccccc2)cc1)NC1CCC(CN2CCC(c3c[nH]c4ccccc34)CC2)CC1 (centres unmarked) [TCMDC-139951],,123.9%
COc1ccc(CC2(c3ccc(F)cc3)N=C(N)N(CCCc3ccc4c(c3)OCO4)C2=O)cc1 (stereo not drawn) [TCMDC-136540],-15.69%,
Oc1ccc2c(c1CNC1CCCCC1)CCCC2 [TCMDC-137501],23.3%,
COC(=O)C(C)(C)Cc1c(SC(C)(C)C)c2cc(C(C)C)ccc2n1Cc1ccc(Cl)cc1 [TCMDC-131973],5.735%,
CCNc1cc(C(=O)N[C@@H](Cc2ccccc2)[C@H](O)CNC2C3CC4CC(C3)CC2C4)cc(N2CCCCS2(=O)=O)c1 (stereo partly drawn) [TCMDC-135424],38.6%,
CCn1c(C)cc(C=C2SC(=Nc3ccccc3)NC2=O)c1C [TCMDC-124456],-43.68%,
O=C(NC1CCN(Cc2ccccc2)CC1)c1cc(-c2cccnc2)nc2ccc(Cl)cc12 [TCMDC-125223],-0.2191%,
CCCCNc1c(C(=O)OCC)c(C)nc2c1[nH]c1ccccc12 [TCMDC-131541],-37.58%,
Cc1[nH]nc2ccc(-c3cc(OC[C@@H](N)Cc4ccccc4)cnc3-c3cc4ccccc4s3)cc12 [TCMDC-136352],16.97%,
O=C(NCCN1CCCC1)N1CCCN(c2ncnc3cc(-c4ccc(Cl)cc4)sc23)CC1 [TCMDC-134394],-0.6581%,
CCCCCCC(C)c1cc(O)c2c(c1)OC(C)(C)C=C2c1ccncc1 (stereo not drawn) [TCMDC-131636],-3.085%,

Structure (SMILES),% Inhibition,% Inhibition (% Inhibition)
Cc1cccc(-c2c(C)nc(N)nc2N)c1 [TCMDC-138072],4.683%,
Cc1cc(N)nc2ccc(-c3cccc(CN)c3)cc12 [TCMDC-137784],92.85%,
Cc1nc(C)c(CC(=O)Nc2ccc(-c3cccc(-c4nc5ccc(C(F)(F)F)cc5[nH]4)c3)cc2)s1 [TCMDC-136996],-50.06%,
O=C(Cc1ccccc1)NC1CCN(c2ccnc3cc(Cl)ccc23)C1 (centres unmarked) [TCMDC-133663],-4.28%,
O=C(c1cc(C(=O)NCc2ccc(Cl)cc2)c(=O)n(Cc2ccc(Cl)cc2)c1)c1cc(F)ccc1O [TCMDC-125145],-12.34%,
CCN(CCCN1CCCCC1)c1cc(C)nc(Nc2ccc(Cl)c(C(F)(F)F)c2)n1 [TCMDC-132439],56.88%,
CS(=O)(=O)CCNCc1nc(-c2ccc3c(Nc4ccc(F)c(O)c4)ccnc3c2)cs1 [TCMDC-138437],-66.48%,
CCOc1cc(C(C)C)ccc1N1CCN(CCCCNC(=O)c2ccc(NC(=O)c3ccc(Cl)cc3)cc2)CC1 [TCMDC-138519],-10.71%,
CC(C)COc1ccc(Cl)cc1Cc1ccc(-c2nc3cc(F)c(F)cc3[nH]2)o1 [TCMDC-136561],53.5%,
Cc1nc(Nc2cc(Cl)ccc2O)nc(Nc2cc(Cl)ccc2O)c1[N+](=O)[O-] [TCMDC-125765],-25.8%,
CCCNc1ccc(-c2cc(C(N)=O)c3[nH]cc(C4CCN(S(=O)(=O)CC)CC4)c3c2)cn1 [TCMDC-136721],8.74%,
Fc1ccc2[nH]c(-c3ccc(-c4ccc(CNCC5CCCO5)cc4)cc3)nc2c1.O=C(O)C(F)(F)F (centres unmarked) [TCMDC-133097],36.17%,
Cc1ccc(N2C(N)=NC(N)=NC2c2ccccc2)cc1 (centres unmarked) [TCMDC-123675],47.57%,
COc1ccc2nc(-c3ccccc3)cc(NCCN(C)C)c2c1 [TCMDC-123487],-6.807%,
COc1ccc(CNCc2cccc(-c3ccc(-c4nc5c(C)cccc5[nH]4)cc3)c2)cc1 [TCMDC-132726],-14.09%,
COc1cccc(OC)c1C(=O)N1CCC2(CC1)C(=O)N(CC(=O)NC1CCCCC1)CN2c1ccccc1 [TCMDC-125168],-28.41%,
Oc1ccc(-c2cc(COc3ccccc3C(F)(F)F)c(C3=CCNCC3)cc2COc2ccccc2C(F)(F)F)cc1 [TCMDC-134520],89.52%,
Cc1[nH]c(C)c(-c2ccc(C(=O)c3ccccc3)cc2)c(=O)c1Br [TCMDC-137419],74.6%,
CN(C)C(=O)CN1CCN(c2ncnc(N3CCc4c([nH]c5ccccc45)[C@@H]3c3ccc4c(c3)CCO4)n2)CC1 [TCMDC-138571],5.552%,
C[C@H]1CN(Cc2cccc(-c3cc(CNC(=O)c4cccc(CN5CCN(CCOc6ccccc6)CC5)c4)ccc3F)c2)CCN1 [TCMDC-136210],110.3%,
Cc1cccc2c(C(=O)NC3CCN(Cc4ccccc4)CC3)cc(-c3cccnc3)nc12 [TCMDC-124900],15.64%,
O=C(C1CC1c1ccccc1)N(Cc1ccc(-c2ccc(CNCCc3ccccc3)cc2)cc1)C1CCNCC1 (stereo not drawn) [TCMDC-141443],108.5%,
